The record followed here is PubChem BioAssay (EPA / NIEHS).

Calls of active or inactive are those of the source. Rule for the calls: active = hit-call score of the fitted dose curve at least 0.9, where 1 is the maximum; inactive = score below 0.9.

Read-out in the first assay: not listed separately
As to the kind of experiment: BSK_3C_SRB: Viability Assessment in the BioMAP Diversity Plus: 3C Assay (AID 2283023).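 Note: fitted both ways against DMSO so a hit may be signal rise or drop.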 To be noted: primary human endothelial cells (HUVEC). A digest of the protocol: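 Overt cytotoxicity is gauged in parallel confluent HUVEC cultures by SRB total-protein staining at the time of biomarker measurement, 24 h after dosing. Gain or loss of signal is fitted versus DMSO.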
In general, AC50 refers to the concentration at which the activity in the assay is half-maximal. `O=C(O)C1(c2ccc3c(c2)OC[C@H](Cc2ccc(-c4ccccc4)cc2)[C@H]3O)CCCC1`: the AC50 was 28 µM (active).
As to `N#Cc1cccnc1`, the outcome was inactive.
Same read-out and setting: to `Cc1cc(Cl)ccc1OC(C)C(=O)O` (centres undefined) belongs “inactive”; to `O=C(CCl)NCO`, “inactive”; to `Nc1c(Oc2ccccc2)cc(O)c2c1C(=O)c1ccccc1C2=O`, “inactive”.
`Oc1cc(Cl)c(Cl)cc1Cl`: the AC50 was 28.7 µM (active).
`C[C@]12CC[C@@H](O)C[C@@H]1CC[C@@H]1[C@@H]2CC[C@]2(C)C(=O)CC[C@@H]12`: the result was inactive.
On the same count and under the same terms, the same measure for `CCC(C)(C#N)N=NC(C)(C#N)CC` (centres undefined): “inactive”; for `NC(=O)CCl`: “inactive”.
In the case of `CCCCN(CCCC)C(=S)[S-].CCCCN(CCCC)C(=S)[S-].[Ni+2]`, the outcome was inactive.
The same measure, in the same setting: to `CCCCOC(=O)COC(=O)c1ccccc1C(=O)OCCCC` belongs “inactive”; to `CCCCCCCCCCCCc1cccc(S(=O)(=O)O)c1`, “inactive”.
The same measure, in the same setting: to `O=C(N[C@H]1CN2CCC1CC2)c1ccc2c(c1)OCCO2` belongs “inactive”.
Same read-out and setting: the same measure for `Clc1cccc(Cl)c1Cl`: “inactive”.
As for `Cc1cccc(OP(=O)(Oc2cccc(C)c2)Oc2cccc(C)c2)c1`, the outcome was inactive.
Still for that read-out and setting: to `c1ccc2sc(SNC3CCCCC3)nc2c1` belongs “inactive”; to `OCCCCO`, “inactive”.
Turning to `CC(C)O.CC(C)O.OCCN(CCO)CCO.OCCN(CCO)CCO.[Ti]`, the outcome was inactive.
For `Oc1c(Br)cc(Br)cc1Br`, the AC50 is 35.5 µM (active).
Consider `Clc1cccc(Cl)c1`, for which the result was inactive.
Regarding `CC(C)N(C(=O)CCl)c1ccccc1`, the AC50 was 20 µM (active).
`Nc1ccc(N)cc1`: the result was inactive.
`Oc1cccc(-c2ccccc2)c1`: the AC50 is 20 µM (active).
On to `COCC(=O)N(c1c(C)cccc1C)[C@H](C)C(=O)OC`, for which the result was inactive.
As for `O=C1C=CC(=O)c2ccccc21`, the AC50 is 4.92 µM (active).
Consider `Cc1cc(Cl)ccc1N`, for which the result was inactive.
Same read-out and setting: to `O=C(Cc1ccccc1)OCCc1ccccc1` belongs “inactive”.
In the case of `O=c1oc2ccccc2c(O)c1C(CC(O)c1ccc(-c2ccc(Br)cc2)cc1)c1ccccc1` (centres undefined), the AC50 was 10.7 µM (active).
Regarding `Oc1ccc(Cc2ccc(O)cc2)cc1`, the outcome was inactive.
Regarding `Cc1c([N+](=O)[O-])c(C)c([N+](=O)[O-])c(C(C)(C)C)c1[N+](=O)[O-]`, the AC50 is 20 µM (active).
`CC(C)(COCC1CO1)COCC1CO1` (centres undefined): the outcome was inactive.
Still for that read-out and setting: the same measure for `CCOC(=O)CC(=O)CCl`: “inactive”.
Consider `CCCCCCCCCCCCN(C)C`, for which the AC50 is 20 µM (active).
With `CCOP(=S)(OCC)SCS(=O)(=O)C(C)(C)C`, the result was inactive.

Read-out in a further assay: Matrix Metallopeptidase 1 (MMP1), MMP1 (gene 4312)
The assay is described as follows: BSK_BE3C_MMP1: BioMAP Diversity Plus: BE3C Assay for Matrix Metallopeptidase 1 (MMP1) Biomarker Activity (AID 2283024). To be noted: primary human bronchial epithelial cells; actives raise or lower the signal. A digest of the protocol:
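MMP1 signal, measured by ELISA after a 24 h chemical exposure of human primary bronchial epithelial cells, is analysed with bidirectional fitting using DMSO as negative control.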
As for `O=C(O)C1(c2ccc3c(c2)OC[C@H](Cc2ccc(-c4ccccc4)cc2)[C@H]3O)CCCC1`, the AC50 was 31.7 µM (active).
Turning to `N#Cc1cccnc1`, the result was inactive.
The same measure, in the same setting: the same measure for `Cc1cc(Cl)ccc1OC(C)C(=O)O` (centres undefined): “inactive”; for `O=C(CCl)NCO`: “inactive”.
Take `Nc1c(Oc2ccccc2)cc(O)c2c1C(=O)c1ccccc1C2=O`: the AC50 was 5.87 µM (active).
For `Oc1cc(Cl)c(Cl)cc1Cl`, the outcome was inactive.
Still for that read-out and setting: the same measure for `C[C@]12CC[C@@H](O)C[C@@H]1CC[C@@H]1[C@@H]2CC[C@]2(C)C(=O)CC[C@@H]12`: “inactive”; for `CCC(C)(C#N)N=NC(C)(C#N)CC` (centres undefined): “inactive”; for `NC(=O)CCl`: “inactive”.
The same measure, in the same setting: the same measure for `CCCCN(CCCC)C(=S)[S-].CCCCN(CCCC)C(=S)[S-].[Ni+2]`: “inactive”; for `CCCCOC(=O)COC(=O)c1ccccc1C(=O)OCCCC`: “inactive”.
Take `CCCCCCCCCCCCc1cccc(S(=O)(=O)O)c1`: the AC50 is 28.8 µM (active).
As for `O=C(N[C@H]1CN2CCC1CC2)c1ccc2c(c1)OCCO2`, the result was inactive.
Same read-out and setting: to `Clc1cccc(Cl)c1Cl` belongs “inactive”; to `Cc1cccc(OP(=O)(Oc2cccc(C)c2)Oc2cccc(C)c2)c1`, “inactive”; to `c1ccc2sc(SNC3CCCCC3)nc2c1`, “inactive”.
For the compound `OCCCCO`, the result was inactive.
As for `CC(C)O.CC(C)O.OCCN(CCO)CCO.OCCN(CCO)CCO.[Ti]`, the outcome was inactive.
Take `Oc1c(Br)cc(Br)cc1Br`: the result was inactive.
Same read-out and setting: to `Clc1cccc(Cl)c1` belongs “inactive”; to `CC(C)N(C(=O)CCl)c1ccccc1`, “inactive”; to `Nc1ccc(N)cc1`, “inactive”.
The same measure, in the same setting: the same measure for `Oc1cccc(-c2ccccc2)c1`: “inactive”.
Same read-out and setting: the same measure for `COCC(=O)N(c1c(C)cccc1C)[C@H](C)C(=O)OC`: “inactive”.
With `O=C1C=CC(=O)c2ccccc21`, the AC50 was 5.57 µM (active).
`Cc1cc(Cl)ccc1N`: the result was inactive.
On to `O=C(Cc1ccccc1)OCCc1ccccc1`, for which the result was inactive.
As for `O=c1oc2ccccc2c(O)c1C(CC(O)c1ccc(-c2ccc(Br)cc2)cc1)c1ccccc1` (centres undefined), the AC50 is 9.43 µM (active).
`Oc1ccc(Cc2ccc(O)cc2)cc1`: the result was inactive.
With `Cc1c([N+](=O)[O-])c(C)c([N+](=O)[O-])c(C(C)(C)C)c1[N+](=O)[O-]`, the AC50 was 7.08 µM (active).
As for `CC(C)(COCC1CO1)COCC1CO1` (centres undefined), the outcome was inactive.
Consider `CCOC(=O)CC(=O)CCl`, for which the result was inactive.
The same measure, in the same setting: to `CCCCCCCCCCCCN(C)C` belongs “inactive”; to `CCOP(=S)(OCC)SCS(=O)(=O)C(C)(C)C`, “inactive”.

Read-out in a further assay: not listed separately
The assay is described as follows: BSK_3C_Vis: BioMAP Diversity Plus: 3C Assay for Morphology Visualization (AID 2283025).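 Note: fitted both ways so gain or loss versus DMSO counts.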 Conditions: primary human endothelial cells (HUVEC). The procedure, abridged:
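Morphology read by light microscopy serves as a background control for the multiplexed 3C assay in human umbilical vein endothelial cells, taken 24 h after dosing, with DMSO as the negative control and bidirectional curve fitting.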
In the case of `O=C(O)C1(c2ccc3c(c2)OC[C@H](Cc2ccc(-c4ccccc4)cc2)[C@H]3O)CCCC1`, the outcome was inactive.
Regarding `N#Cc1cccnc1`, the outcome was inactive.
On the same count and under the same terms, to `Cc1cc(Cl)ccc1OC(C)C(=O)O` (centres undefined) belongs “inactive”; to `O=C(CCl)NCO`, “inactive”; to `Nc1c(Oc2ccccc2)cc(O)c2c1C(=O)c1ccccc1C2=O`, “inactive”.
As to `Oc1cc(Cl)c(Cl)cc1Cl`, the half-maximal activity concentration (AC50) was 39 µM (active).
For `C[C@]12CC[C@@H](O)C[C@@H]1CC[C@@H]1[C@@H]2CC[C@]2(C)C(=O)CC[C@@H]12`, the result was inactive.
The same measure, in the same setting: the same measure for `CCC(C)(C#N)N=NC(C)(C#N)CC` (centres undefined): “inactive”.
Same read-out and setting: to `NC(=O)CCl` belongs “inactive”; to `CCCCN(CCCC)C(=S)[S-].CCCCN(CCCC)C(=S)[S-].[Ni+2]`, “inactive”; to `CCCCCCCCCCCCc1cccc(S(=O)(=O)O)c1`, “inactive”.
Take `O=C(N[C@H]1CN2CCC1CC2)c1ccc2c(c1)OCCO2`: the result was inactive.
The same measure, in the same setting: the same measure for `Clc1cccc(Cl)c1Cl`: “inactive”; for `Cc1cccc(OP(=O)(Oc2cccc(C)c2)Oc2cccc(C)c2)c1`: “inactive”.
In the case of `c1ccc2sc(SNC3CCCCC3)nc2c1`, the result was inactive.
On the same count and under the same terms, to `CC(C)O.CC(C)O.OCCN(CCO)CCO.OCCN(CCO)CCO.[Ti]` belongs “inactive”; to `Oc1c(Br)cc(Br)cc1Br`, “inactive”.
On the same count and under the same terms, the same measure for `Clc1cccc(Cl)c1`: “inactive”.
Consider `CC(C)N(C(=O)CCl)c1ccccc1`, for which the AC50 was 14.5 µM (active).
The same measure, in the same setting: to `Nc1ccc(N)cc1` belongs 19.9 µM (active).
Still for that read-out and setting: the same measure for `Oc1cccc(-c2ccccc2)c1`: 38.9 µM (active).
On to `COCC(=O)N(c1c(C)cccc1C)[C@H](C)C(=O)OC`, for which the outcome was inactive.
With `O=C1C=CC(=O)c2ccccc21`, the AC50 is 4.06 µM (active).
In the case of `Cc1cc(Cl)ccc1N`, the result was inactive.
Take `O=c1oc2ccccc2c(O)c1C(CC(O)c1ccc(-c2ccc(Br)cc2)cc1)c1ccccc1` (centres undefined): the AC50 was 12.6 µM (active).
With `Oc1ccc(Cc2ccc(O)cc2)cc1`, the result was inactive.
With `Cc1c([N+](=O)[O-])c(C)c([N+](=O)[O-])c(C(C)(C)C)c1[N+](=O)[O-]`, the AC50 was 37.4 µM (active).
In the case of `CC(C)(COCC1CO1)COCC1CO1` (centres undefined), the outcome was inactive.
For `CCOC(=O)CC(=O)CCl`, the result was inactive.
Still for that read-out and setting: to `CCCCCCCCCCCCN(C)C` belongs “inactive”.
For the compound `CCOP(=S)(OCC)SCS(=O)(=O)C(C)(C)C`, the outcome was inactive.
